Data published in the supplement of paper PMC3334620.
Whole data set: some 33,000 sequences, median “E-score (-0.5 to 0.5)” near -0.013, cut for the highest 2% near 0.3. This is one part of a sample in which the highest values are shown more often than they occur.

Each sequence was assayed against T1, Msn1 (UniProt P22148) (assay: PBM E-score (8-mer binding enrichment) (E-score (-0.5 to 0.5)); higher = stronger / more preferred TF binding). Conditions: protein concentration: 200 nM; construct: GST-full length.
T1 sequence: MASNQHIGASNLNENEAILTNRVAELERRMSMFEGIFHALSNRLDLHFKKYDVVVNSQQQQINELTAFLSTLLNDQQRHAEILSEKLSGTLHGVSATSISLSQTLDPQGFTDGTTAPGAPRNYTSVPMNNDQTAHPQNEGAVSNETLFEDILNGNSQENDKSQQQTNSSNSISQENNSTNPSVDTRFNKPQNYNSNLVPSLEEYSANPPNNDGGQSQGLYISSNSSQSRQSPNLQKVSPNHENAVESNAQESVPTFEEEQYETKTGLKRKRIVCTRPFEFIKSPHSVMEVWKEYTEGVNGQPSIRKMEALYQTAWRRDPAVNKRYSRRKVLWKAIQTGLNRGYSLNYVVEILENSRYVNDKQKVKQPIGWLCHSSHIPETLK
In short: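 Each ungapped eight-base word and its reverse complement, pooled, received an E-score from the Universal PBM Analysis Suite. Underlying scans, normalised with masliner, recorded fluorescent anti-GST bound to GST-tagged yeast transcription factors. These were applied at about 100-200 nM to universal all-10-mer Agilent arrays double-stranded by primer extension.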

First: CGATATCG
Second: TCCTGAGA
The “PBM E-score” value of the first is lower: 0.0659 for the first, 0.0942 for the second.

First: CTTTATGA
Second: AGCTCTTA
The “PBM E-score” value of the first is higher: 0.0103 for the first, -0.0201 for the second.

First: CGGGCAAG
Second: CAACGTTG
The “PBM E-score” value of the first is lower: 0.0918 for the first, 0.128 for the second.

Compared with AGGCAACA, GCCAGTCA is higher in “PBM E-score” value: -0.161 for the first, -0.117 for the second.

Compared with ATCTGTCA, CTCTGTAC is lower in “PBM E-score” value: 0.159 for the first, 0.0138 for the second.

Going from ATCTGTCC to CTCTGTCA, the “PBM E-score” value falls from 0.387 to -0.0435.

First: ATCTGTCG
Second: CTCTGTCC
The “PBM E-score” value of the first is lower: 0.0829 for the first, 0.34 for the second.

Compared with AAAACCTG, AAGCTCCA is lower in “PBM E-score” value: 0.0428 for the first, -0.219 for the second.

Going from GAAGGGCC to ATCTGTTA, the “PBM E-score” value rises from -0.143 to 0.183.

Compared with ATCGCAAA, ATTTGTCA is higher in “PBM E-score” value: 0.0406 for the first, 0.46 for the second.

Going from ATTTGTTA to ATTTGTTG, the “PBM E-score” value rises from 0.087 to 0.177.

Compared with ATTTGTCG, CTTTGTCC is higher in “PBM E-score” value: 0.451 for the first, 0.485 for the second.

Compared with CTTTGTGA, CTTTGTTA is higher in “PBM E-score” value: 0.126 for the first, 0.215 for the second.

Compared with GTTTGTCA, AGTTGTCG is lower in “PBM E-score” value: 0.299 for the first, 0.168 for the second.

Compared with CTTTGTTC, CTTTGTCA is higher in “PBM E-score” value: 0.0603 for the first, 0.311 for the second.

First: CTTTGTGC
Second: GCGCTAGA
The “PBM E-score” value of the first is higher: 0.058 for the first, -0.116 for the second.

Going from TATTGGCA to GGCTGGAC, the “PBM E-score” value falls from 0.0554 to -0.135.

Compared with TATGGTGA, CCGCTCAC is lower in “PBM E-score” value: -0.0581 for the first, -0.22 for the second.

Going from ATCACGAC to CACAAAGC, the “PBM E-score” value rises from 0.117 to 0.161.

Going from TACAAGGA to AACAAAGA, the “PBM E-score” value falls from 0.197 to 0.139.

First: GACAAGGA
Second: CACAAGGA
The “PBM E-score” value of the first is higher: 0.311 for the first, 0.0619 for the second.

Compared with GACAAAGA, GACAAAGC is lower in “PBM E-score” value: 0.404 for the first, 0.393 for the second.

Going from AACAAAGC to TACAAAGA, the “PBM E-score” value rises from -0.00117 to 0.208.

Going from CCATGAAG to ACGTCGCT, the “PBM E-score” value falls from 0.0685 to -0.211.

Going from CAAGTGAA to GCATGCCC, the “PBM E-score” value falls from 0.223 to 0.101.

First: CTCTTGCC
Second: GGACAGAA
The “PBM E-score” value of the first is lower: -0.0644 for the first, 0.332 for the second.

Going from CGACAGAC to CGACAGAA, the “PBM E-score” value rises from -0.0767 to 0.167.

Going from GGACAGAC to AGACAGAC, the “PBM E-score” value falls from 0.375 to 0.279.

Going from AGACAGAA to GATTGCAC, the “PBM E-score” value rises from 0.00949 to 0.0495.

Going from CGAAAGCG to AAGCCAGA, the “PBM E-score” value falls from 0.0854 to 0.00654.

Compared with ACGTTCAG, AGTCCACG is lower in “PBM E-score” value: -0.0415 for the first, -0.059 for the second.

Going from TGTCCGAA to GGTCCGAA, the “PBM E-score” value falls from 0.452 to 0.128.

First: GGTCCTAA
Second: TGTCCACA
The “PBM E-score” value of the first is lower: 0.18 for the first, 0.455 for the second.

First: AGTCCTAA
Second: CGTCCACA
The “PBM E-score” value of the first is higher: 0.297 for the first, 0.188 for the second.

Compared with TGTCCAAA, TGTCCTAA is higher in “PBM E-score” value: 0.473 for the first, 0.487 for the second.

Going from AGTCCAAA to GGTCCAAA, the “PBM E-score” value falls from 0.214 to -0.0431.

Compared with CGTCCGAA, CCGGGATA is lower in “PBM E-score” value: 0.222 for the first, 0.101 for the second.

First: ACTGGTTC
Second: CCAGCTAG
The “PBM E-score” value of the first is higher: -0.0366 for the first, -0.16 for the second.

Compared with CGCCTGAC, CCTAACGC is lower in “PBM E-score” value: -0.0177 for the first, -0.129 for the second.

Compared with AGTGAGGA, AACATAGC is higher in “PBM E-score” value: -0.0425 for the first, 0.13 for the second.

First: CCACCAAC
Second: AACCTGGT
The “PBM E-score” value of the first is lower: -0.0306 for the first, 0.00051 for the second.

First: AGTCCCAA
Second: CGTCCCAA
The “PBM E-score” value of the first is lower: 0.17 for the first, 0.218 for the second.

First: TGTCCCAA
Second: AAGCATTA
The “PBM E-score” value of the first is higher: 0.463 for the first, -0.0789 for the second.

First: CTCGATGA
Second: ACGACCTA
The “PBM E-score” value of the first is lower: -0.0098 for the first, -0.0056 for the second.

Compared with CAGGCCGC, CACATACC is higher in “PBM E-score” value: -0.144 for the first, 0.0401 for the second.

Going from TACATACA to GACATACC, the “PBM E-score” value rises from 0.207 to 0.4.

Compared with AACATACC, CACATACA is lower in “PBM E-score” value: 0.107 for the first, 0.0971 for the second.

First: GACATACA
Second: GCGGATCA
The “PBM E-score” value of the first is higher: 0.414 for the first, -0.116 for the second.

Going from ACAAAAGG to AGTTAGAC, the “PBM E-score” value falls from 0.229 to 0.124.

Going from CTTGGGTC to GGACTCAC, the “PBM E-score” value rises from -0.123 to -0.116.

First: GCCCTTTA
Second: CTACAAAC
The “PBM E-score” value of the first is lower: -0.318 for the first, -0.0616 for the second.

Compared with GTCCAAAA, ATACAAAC is lower in “PBM E-score” value: 0.318 for the first, 0.125 for the second.

First: GTCCAAAC
Second: GTACAAAC
The “PBM E-score” value of the first is lower: 0.175 for the first, 0.421 for the second.

Compared with GTACAAAA, CTACAAAA is lower in “PBM E-score” value: 0.416 for the first, 0.0933 for the second.

First: TTACAAAA
Second: TTCCAAAA
The “PBM E-score” value of the first is lower: 0.12 for the first, 0.192 for the second.

Going from ACGAGTAT to GAAGGCTC, the “PBM E-score” value falls from -0.134 to -0.291.

Compared with CTTGGGCC, CTACACGC is higher in “PBM E-score” value: -0.266 for the first, -0.145 for the second.

Going from GCTTCTAC to CGTAAGTA, the “PBM E-score” value rises from -0.0502 to 0.0282.

Going from CCGTGACA to ATGTGACG, the “PBM E-score” value falls from 0.164 to -0.223.

First: GTGTGACA
Second: ACGTGACA
The “PBM E-score” value of the first is lower: 0.17 for the first, 0.27 for the second.

Compared with TCGTGACA, CTGTGACA is higher in “PBM E-score” value: 0.314 for the first, 0.316 for the second.

Compared with CTGTGAAA, CTGTGACC is lower in “PBM E-score” value: 0.2 for the first, -0.115 for the second.

First: ATGTGACA
Second: CCTGCTTC
The “PBM E-score” value of the first is higher: 0.305 for the first, -0.172 for the second.

Going from GCGCCTAA to CGTAGGGA, the “PBM E-score” value falls from 0.129 to 0.0214.

First: GGTTTGCA
Second: ACGAATCA
The “PBM E-score” value of the first is lower: -0.172 for the first, 0.13 for the second.

Compared with CAGTCACG, ATTGCTGC is higher in “PBM E-score” value: -0.198 for the first, -0.0878 for the second.

First: ATTCGGAG
Second: ATTCGGAA
The “PBM E-score” value of the first is lower: 0.0972 for the first, 0.167 for the second.

Going from ATTCGGAC to AAAGATAT, the “PBM E-score” value falls from 0.339 to 0.113.

Going from AATGAGAG to CCCCAATC, the “PBM E-score” value falls from -0.161 to -0.222.

First: ATGACATA
Second: ATGACACA
The “PBM E-score” value of the first is higher: 0.417 for the first, 0.287 for the second.

Going from ATGACATC to GTGACATA, the “PBM E-score” value falls from 0.349 to 0.328.

Going from GTGACTGA to ATGACAGG, the “PBM E-score” value rises from 0.0999 to 0.105.

Going from ATGACAGA to GTGACAGA, the “PBM E-score” value rises from 0.137 to 0.161.

First: ATGACATG
Second: CTGACATA
The “PBM E-score” value of the first is higher: 0.361 for the first, 0.269 for the second.

First: CTGACATC
Second: ATGACACC
The “PBM E-score” value of the first is higher: 0.143 for the first, 0.0663 for the second.

Compared with AGCGCGTG, CATTGGGG is higher in “PBM E-score” value: -0.133 for the first, -0.125 for the second.

Compared with GGGACCAA, CGCCTCTA is higher in “PBM E-score” value: -0.0643 for the first, -0.0484 for the second.

Compared with CACACTGG, CATGCAGA is higher in “PBM E-score” value: -0.259 for the first, -0.0066 for the second.

Compared with CATCTCGA, CAAGAAAG is lower in “PBM E-score” value: 0.149 for the first, 0.0067 for the second.

Going from GATCTTAC to AGAGACAG, the “PBM E-score” value rises from 0.00117 to 0.0165.

Compared with AGAGACAC, AGAGACAT is higher in “PBM E-score” value: 0.177 for the first, 0.43 for the second.

First: TGAGACCA
Second: CGAGACAG
The “PBM E-score” value of the first is lower: -0.0631 for the first, -0.00132 for the second.

Compared with AGAGACAA, AGAGACCT is lower in “PBM E-score” value: 0.375 for the first, -0.012 for the second.

First: CGAGACAA
Second: TGAGAGAA
The “PBM E-score” value of the first is higher: 0.365 for the first, 0.00621 for the second.

Compared with TGAGACAA, CGAGACAC is lower in “PBM E-score” value: 0.397 for the first, 0.183 for the second.

First: AGAGAGAC
Second: ATAGCGGG
The “PBM E-score” value of the first is higher: -0.0618 for the first, -0.192 for the second.
